# D1 potentiator – potentiators of human D1 dopamine receptor; 360,000 tested, 0.036% active; P21728; HEK293 TREx D1 cells, calcium flux, dopamine EC20 potentiation; AID 504651; potentiation, % at 10 µM; in the data active = potentiation above about 30%; also: 0% is about no effect
# D3 ag – agonists of human D3 dopamine receptor. D3R DiscoveRx beta-arrestin cells, luminescence, 90 min. 410,000 tested, 0.58% active. max activation, %. P35462; in the data active = max activation above about 30%; also: 0% is about no effect
# Target sequence (P35462 whole entry, looked up): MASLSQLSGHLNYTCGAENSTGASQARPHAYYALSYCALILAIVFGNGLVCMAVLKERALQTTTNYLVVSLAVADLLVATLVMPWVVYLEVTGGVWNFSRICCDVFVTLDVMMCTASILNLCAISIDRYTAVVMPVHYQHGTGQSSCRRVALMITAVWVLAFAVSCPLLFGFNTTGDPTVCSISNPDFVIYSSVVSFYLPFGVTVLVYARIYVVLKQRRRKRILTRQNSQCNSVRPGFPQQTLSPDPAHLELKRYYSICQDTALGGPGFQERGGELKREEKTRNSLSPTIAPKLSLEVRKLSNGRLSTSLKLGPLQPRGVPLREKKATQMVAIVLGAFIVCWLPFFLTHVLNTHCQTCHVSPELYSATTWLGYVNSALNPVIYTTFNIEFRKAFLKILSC
#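 Agonist mode: compounds and dopamine controls were applied to plated cells for 90 min at 37 degrees C after an overnight attachment at 1500 cells/well. Luminescent read-out followed 30 - 60 minutes at room temperature with DiscoveRx detection reagent.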
# D1 agonist – activates the human D1 dopamine receptor; HEK293 T-REx D1 cells, calcium flux, agonist mode; activation, % at 2 µM; 360,000 tested, 1% active; AID 504660; in the data active = activation above about 30%; also: 0% is about no effect
#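 Tetracycline-induced HEK293 TREx D1 cells, force-coupled to calcium signalling, were dye-loaded with a no-wash calcium kit. Compound was pin-added after a 10 s baseline. Fluorescence was read kinetically at 1 cycle/s for 180 s, with calcium rises flagged as agonism.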
# D1 antagonist – antagonists of human D1 dopamine receptor | HEK293 TREx D1 cells, calcium flux, dopamine EC80; hits give low values | 360,000 tested, 3.2% active | activity change, negative = inhibition, % at 10 µM | P21728; in the data active = activity change below about -30%; also: % is scaled to controls: 0 for no effect and ±100 for the full control effect
#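 Tetracycline-induced HEK293 T-REx cells with force-coupled D1 receptor were loaded with a no-wash calcium dye. Compound was added after a 10 s baseline and read kinetically for 180 s; EC80 dopamine was then added and calcium flux followed another 180 s.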
# DRD3 antagonist – D3 dopamine receptor (human) antagonism; D3R cells, DiscoveRx beta-arrestin luminescence, antagonist mode; hits give low values; 360,000 tested, 2.5% active; max response, negative = inhibition, %; P35462; in the data active = max response below about -50%; inconclusive = no clear call, values can overlap the other calls; also: % is scaled to controls: 0 for no effect and ±100 for the full control effect
#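 Cells plated overnight at 1500 cells/well, then exposed to library compounds with dopamine controls for 90 minutes at 37 degrees C. DiscoveRx reagent added for 30–60 minutes at room temperature; luminescence read, quantitative HTS format.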
# Starred values were filed as active, the others as inactive; ? = inconclusive; / = not tested or not shown; ! = a repeat was not active. A selection: hits, their analogues and other compounds. The true share with any hit is near 6.1%.
SMILES,D1 potentiator,D3 ag,D1 agonist,D1 antagonist,DRD3 antagonist
Fc1ccc(Cn2c(-c3cccc(Br)c3)nc3ccccc32)cc1,-3,0,19,/,/
CCN(N=O)[C@@H](Cc1ccccc1)CN(N=O)[C@@H](Cc1ccccc1)CN(C)N=O,-1,32*,-3,-8,0
O=C(Nc1nnc(SCc2ccccn2)s1)C1CC(=O)N(c2ccccc2)C1 (centres undefined),-10,6,2,-78*,11
Cc1cc(OCC(=O)OCC(=O)NC2CCCCC2C)ccc1Cl (centres undefined),-8,-2,5,-32*,1
COc1ccc2nc(SCC(=O)NC(C)C)[nH]c2c1,8,1,5,11,18
NS(=O)(=O)c1ccc(N2CCN(S(=O)(=O)Cc3ccccc3)CC2)nc1,/,-2,/,/,-7
CC(C)C(=O)Nc1cccc(-c2cnc3ccccc3n2)c1,-1,5,3,-2,4
CCOC(=O)N1CCc2c(sc(NCc3cccs3)c2C(=O)Nc2cc(Cl)ccc2OC)C1,-6,-4,2,-1,/
CC(C)(C)OC(=O)N[C@@H](C(=O)OC(C)(C)C)c1ccccc1,-6,-12,-1,-35*,-18
CCn1nc(C)cc1C(=O)OCC(=O)c1ccc(Cl)cc1,-8,9,3,-63*,6
Cc1cc2nc3c(=O)n(C4CCCCC4)c(=O)[nH]c3nc2cc1N,-8,4,213*,-24,7
CNc1snc(C)c1C(=O)OCC(=O)N(C)Cc1ccccc1,-7,8,14,-43*,28
CC(C)(CNc1ccc(S(=O)(=O)C(F)(F)F)cc1[N+](=O)[O-])N1CCOCC1,-1,3,5,-12,-14
O=C(c1c[nH]c2ccccc12)C(Cl)c1ccccc1 (centres undefined),-1,1,18,-39*,-1
COc1ccccc1C1CC(=O)Nc2cc3c(cc21)OCCO3 (centres undefined),-4,15,-1,19,20
COC(=O)c1ccccc1N1C(=O)[C@@H]2C(c3ccc(Br)cc3)=NO[C@@H]2C1=O,-3,3,8,-48*,3
CC(C(O)c1ccc(O)cc1)N1CCC(Cc2ccccc2)CC1 (centres undefined),-3,-91,7,-50*,-88*!
CC(=O)N1CCOC12CCN(Cc1ccccc1)CC2,/,5,/,/,15
CCNc1nc(NC(C)C)nc(N(C#N)C(C)C(=O)N(CC)CC)n1 (centres undefined),-7,5,1,-9,2
COc1cc2c(cc1OC)CN(C(=O)c1cccc(S(=O)(=O)N(C)C)c1)CC2,-2,7,1,-1,16
CCOC(=O)/C=c1\s/c(=C\c2ccccc2C)c(=O)n1CC(=O)NCc1ccc2c(c1)OCO2,-10,0,5,-57*,1
CNCCOc1ccccc1C(C)(C)C,-3,-61,10,-8,-54*
COCCCc1cc(F)c(S(=O)(=O)N2CCN(S(=O)(=O)c3ccc4c(c3)OCCO4)CC2)cc1F,-2,/,3,-2,/
COc1ccc(Cl)cc1Nc1ncnc2c1c(-c1ccccc1)cn2-c1ccccc1,-2,-7,-1,-58*,/
Cc1c(NC(=O)COC(=O)c2ccccc2Cl)c(=O)n(-c2ccccc2)n1C,-7,0,1,3,15
SMILES,D1 potentiator,D3 ag,D1 agonist,D1 antagonist,DRD3 antagonist
COc1ccc(Cc2c(-c3cccc(Br)c3)nc3c(C)cc(Br)cn23)c(C)c1,/,-1,/,/,-15
Cc1cc2c(c(C)c1CCO)C(=O)[C@H](C)C2,/,0,/,/,-50*
COc1ccc(CNC(=O)CN2C(=O)c3ccc([N+](=O)[O-])cc3C2=O)cc1,-6,31*,1,41,-3
O=[N+]([O-])c1c(Nc2ccccc2O)ccc2nonc12,2,-7,3,-7,-25
Cc1[nH]n2c(=O)c3c(nc2c1-c1ccc(Cl)cc1)CCC3,0,-13,-1,1,-87*
C=CCn1cc(/C=N/NC(=O)COc2cccc3cccnc23)c2ccccc21,1,4,1,-1,8
Cc1ccc(Nc2nc(N)c([N+](=O)[O-])c(N3CCOCC3)n2)cc1,1,1,3,-10,5
O=c1cc(CN2CCOCC2)c2c(ccc3ccccc32)o1,-3,3,2,-12,25
